Experimental data: PubChem BioAssay AID588850 (Sanford-Burnham Center for Chemical Genomics, 2011)
The whole screen tested about 360,000 compounds, of which about 3,100 (0.86%) were called active.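 Rule for the calls: active = at least 50% inhibition at 5 µM, scaled per plate between neutral and stimulator controls; inactive = the rest.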 The sample as a whole holds a higher share of actives than the screen did.

Test: NF-kB reporter blockers in CF airway cells – cell-based, GFP fluorescence, uHTS, primary screen (AID 588850);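 note: PAF is a Pseudomonas aeruginosa culture filtrate used as stimulus; plate controls were PAF-stimulated DMSO wells for no effect and unstimulated DMSO wells for full effect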
Conditions: KKLEB NF-kB-GFP reporter, PAF-induced, GFP fluorescence overnight; at 5 µM; stronger effect = higher value

inhibition, inactive:
COC(c1ccccc1)(c1ccccc1)C(Oc1nc(C)cc(C)n1)C(=O)O (centres undefined) 3.3%
CCOC(=O)CN1C(=O)C(O)(CC(=O)c2ccccn2)c2ccccc21 (centres undefined) 13%
COc1ccc(/C=C(\C#N)C(=O)NCCCn2ccnc2)cc1 10.2%
CC(=O)N1CCN(CC(=O)Nc2ccc(SC(F)F)cc2)CC1 5.2%
COc1cc(C(=O)NCCOC(=O)c2cccc(N(C)C)c2)cc(OC)c1OC 3.4%
Cc1ccc(C=O)c([B-](F)(F)F)c1 -9.8%
COc1ccc(C(C(=O)NC2CCCCC2)N(C(=O)CCl)c2ccccc2Cl)cc1 (centres undefined) -13.3%
COc1ccccc1C(=O)Nc1nc2nc(-c3ccccc3)cc(=O)n2[nH]1 -8%
Cc1ccc(-n2cc(CN(C)Cc3nccn3C)c(-c3cccc(C)c3)n2)cc1 28.4%
O=C(Cn1c(NCCO)nc2ccccc21)c1ccc(Cl)cc1Cl 1.6%
COC(=O)c1scc(C)c1NC(=O)CSc1ccc(Cl)cc1 -3.3%
CCCNC(=O)c1c(Cl)cnn1-c1ccc(C)cc1 9.5%
CC(C)OC(=O)c1sc2nc3c(cc2c1N)C(=O)CCC3 -15%
O=C(NCc1nnc(SCC(=O)N2CCC(Cc3ccccc3)CC2)o1)c1ccco1 13.2%
CC(=O)c1ccccc1NC(=O)COC(=O)C1COc2ccccc2O1 (centres undefined) -8.8%
O=S(=O)(Nc1ccc(OC(F)(F)F)cc1)c1cccc2nonc12 -3.9%
Cc1nc2ccccn2c(=O)c1NC(=O)c1ccc(Br)o1 11.6%
COc1ccc(-c2cc(C3CCN(c4ncccc4[N+](=O)[O-])CC3)[nH]n2)cc1 18.1%
CCCN1C(=O)C(Cc2nc3ccccc3c(=O)n2-c2ccccc2)c2cc(C)ccc21 (centres undefined) -39%
CN(CC(=O)Nc1ccc(Cl)c(C(F)(F)F)c1)C(=O)CCC(=O)c1ccccc1 -0.4%
C=C(C)CNC(=O)c1ccc(OC2CCN(C(=O)COC)CC2)cc1 13.1%
CC(=O)c1cccc(-c2ccc(CN3C(CC(C)C)C(=O)N(Cc4cn(CC5CCCCC5)nn4)CCS3(=O)=O)cc2)c1 (centres undefined) 13.4%
Cc1ccc(CC(=O)Nc2ccc(OC(F)F)c(Cl)c2)cc1C 2.1%
COc1cccc(C(O)c2nc(-c3ccc(C)c(C)c3)cs2)c1 (centres undefined) 17.1%
COc1ccc(NC(=S)N2N=CCC2c2ccccc2)cc1 (centres undefined) 5.1%
COc1ccc(CC(=O)c2ccc(O)cc2O)cc1OC -7.8%
O=C(c1ccc(Cl)c([N+](=O)[O-])c1)N1CCN(c2ccccc2)CC1 -1.9%
COc1ccccc1C(=O)Nc1cccc(C(=O)N2CCOCC2)c1 -3.8%
O=C(N/N=C/c1ccccn1)c1cccc(NC(=O)c2ccc(Cl)cc2)c1 8.6%
CCOc1ccc(C(=O)NC(=S)Nc2ccc(NC(=O)C(C)C)cc2)cc1[N+](=O)[O-] 0.2%
COCOCCn1cc(CN2CCS(=O)(=O)N(Cc3ccc(-c4cccc(N(C)C)c4)cc3)C(CC(C)C)C2=O)nn1 (centres undefined) 6.3%
CCCCn1ccnc1C(=O)c1cccc(S(=O)(=O)N2c3ccccc3CC2C)c1 (centres undefined) 2.6%
Cc1cn([C@H]2C[C@H](O)[C@@H](CNC(=O)[C@H](N)Cc3cccnc3)O2)c(=O)[nH]c1=O -3.6%
COc1cc(OC)c(C(=O)NNC(=O)c2ccccc2-n2cccc2)cc1OC -9.9%
COc1ccc(CNC(=O)C[C@H]2C[C@H](C(=O)N3CCOCC3)[C@@]3(CCC4CCCC4)c4[nH]c5ccc(Cl)cc5c4CCN3C2=O)cc1OC 8.2%
OC[C@@H]1CN(Cc2ccc(Cl)cc2)C[C@H](n2cnc3c(NCc4ccncc4)ncnc32)O1 -7.1%
Cn1c(SCC(=O)NC2CCCCC2)nnc1-c1ccc(N)cc1 3.7%
Cc1ccc(COc2ccc(/C=N/NC(=O)CN3CCCCC3)cc2)cc1 -24.1%
NS(=O)(=O)c1cccc(NC(=O)COC(=O)c2cc([N+](=O)[O-])ccc2N2CCCC2)c1 5.8%
CCN(CC)S(=O)(=O)c1ccc(N2CCCC2)c(NC(=O)c2ccc([N+](=O)[O-])o2)c1 10.6%
O=C(O)CSc1nccc2ccccc12 -3.7%
Cc1ccc([C@H]2C[C@H](O)[C@@H](n3cc(COC(=O)c4ccccc4)nn3)CN2C(=O)C2CCCCC2)cc1 1.3%
O=C(COC(=O)c1ccc(Cl)nc1)NCc1ccc2c(c1)OCO2 -9.2%
O=C(CSc1ccccc1)Nc1ccc(C(=O)Nc2cccc(O)c2)cc1 -12.7%
O=c1nc(N2CCOCC2)nc2n1CCO2 -13%
Cc1cc(NC(=O)CN2C(=O)NC(C)(CCc3ccccc3)C2=O)no1 (centres undefined) -2.5%
CCCCCCCCc1c(O)nc(-n2[nH]c(C)c(CCO)c2=O)[nH]c1=O 12.1%
CC(=O)NS(=O)(=O)c1ccccc1 10.6%
O=C(c1ccccc1)N1CCN(C(=O)c2cc3nc(-c4ccccc4)cc(C(F)(F)F)n3n2)CC1 -4.4%

inhibition, active:
COc1ccc(-c2ccc(CN3C(CC(C)C)C(=O)N(Cc4cn(CC5CCCCC5)nn4)CCS3(=O)=O)cc2)cn1 (centres undefined) 66.1%
Cc1cc(C)nc(S/C=C/C(=O)c2ccccc2)n1 71.8%
Cc1ccc(-c2nn(-c3ccccc3)cc2/C=C2\SC(=S)N(CCCCCC(=O)O)C2=O)o1 53.8%
CC[C@H]1CN2CCc3cc(OC)c(OC)cc3[C@@H]2C[C@@H]1C[C@H]1NCCc2cc(OC)c(OC)cc21 82.5%
Cc1ccc(-c2csc(NC3OC(=O)c4ccccc43)n2)cc1 (centres undefined) 81.3%
O=C(CC(O)(C(F)(F)F)C(F)(F)F)Nc1ccc(Cl)c(Cl)c1 62.4%
CC1(C)O[C@@H]2CC3C4C[C@H](F)C5=CC(=O)C=CC5(C)C4C(O)CC3(C)[C@]2(C(=O)CO)O1 (some centres undefined) 71.8%
Cc1[nH]c(=O)c(C(=O)/C=C/c2ccccc2)c2c1CCCC2 51.1%
O=C(Nc1ccc2oc(-c3ccc4ccccc4c3)nc2c1)c1cccs1 51.3%
O=C(Nc1ccncc1)c1c(F)cccc1F 81.6%
CN(C)C(=O)c1cccc(-c2cnc3sc(NCc4ccc5c(c4)OCO5)nn23)c1 82.2%
CC(=O)OC(C)C[N+](C)(C)C (centres undefined) 80.7%
CC(C)c1ccc2c(c1)c(SC(C)(C)C)c(CC(C)(C)C(=O)O)n2Cc1ccc(Cl)cc1 63.4%
COC(=O)/C=C\C(=O)Nc1cccc([N+](=O)[O-])c1 92.2%
COc1ccc(-c2cc(C(F)(F)F)nc(S(C)(=O)=O)n2)cc1OC 90.7%
